Measured values published in PubChem BioAssay (NCI).
Where “and” joins values, the source holds several entries; their conditions need not be identical. Identical values can stand only once. This is part of a sample that, as a whole, favours compounds with a hit. Of some 83,000 tested, about 20% had one in any assay.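 Testing used 96-well plates and a 48-hour single-concentration exposure. Example: -40 means 40% of the starting cells died.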 Calls of active or inactive are those of the source. The calls were made as follows: active = growth percent below 10; inactive = the rest.

system: HL-60(TB) leukemia; assay: NCI-60 one-dose screen, 48 h (100 = growth as untreated, 0 = no growth, -100 = all killed); conditions: 10 µM unless noted

Row | SMILES | growth
1 | COc1ccc(C/C(C)=C(/c2ccc(OCCN3CCCCC3)cc2)c2ccc(OC(=O)NCc3ccccc3)cc2)cc1 | -75.1% (active)
2 | CC(=O)n1nc(C(=O)OC(C)C)c2cc(C)c(C)cc21 | 83.7% (inactive)
3 | COc1ccc(Nc2nnc(SCc3ccccc3F)s2)cc1 | 86% (inactive)
4 | COc1ccc(-c2cc(=O)c3c(O)cc(O)cc3o2)cc1 | 73.4% (inactive) and 103% (inactive)
5 | c1ccc(-c2nc(N3CCNCC3)c3nc(-c4ccccc4)oc3n2)cc1 | -49.6% (active)
6 | C#Cc1cccc(NC(=O)c2ccc(NC(=O)CCl)cc2)c1 | 11.7% [8.25 µM] (inactive)
7 | C/C(=C\C(=N\N=C(N)N)c1ccc(Cl)cc1)c1ccc(Cl)cc1 | -68% (active)
8 | CCCCN(CCCC)CCCNc1c2c(nc3ccc(Cl)cc13)CCCC2 | 89% (inactive)
9 | COc1ccc(-c2noc(N)c2-c2cc(OC)c3c(c2)OCO3)cc1 | -29.4% (active)
10 | COC1=CC(c2ccc[nH]2)=N/C1=C\c1[nH]c(C)c(C(=O)CCCCC(=O)NCc2ccccc2)c1C | 69% (inactive)
11 | CCCCN(CCCC)CCCCCCCCCCO | 95.1% (inactive)
12 | C#CC(=O)Nc1cccc(Nc2nc3c(c(NCc4ccccc4)n2)CCCC3)c1 | -25.5% (active)
13 | CC(=O)OC1Oc2ccccc2-c2oc(=O)c(-c3cc(=O)oc4cc(O)ccc34)cc21 (stereo not given) | 47% (inactive)
14 | CCOc1ccc(Nc2nc(-c3c(C)nc4ncccn34)cs2)cc1 | -34.1% (active)
15 | COc1ccc(-c2nc3ccccn3c2/C=C/C(=O)c2cc(OC)c(OC)c(OC)c2)cc1 | 49.9% (inactive)
16 | CCCCCCN1C(=O)CN=C1Nc1ccc2cc3ccc(NC4=NCC(=O)N4CCCCCC)cc3nc2c1 | 50.1% (inactive)
17 | COC(=O)CCC(=O)c1ccccc1 | 94.7% (inactive)
18 | CCS(=O)(=O)c1cc(=O)[nH]c(=O)[nH]1 | 117% (inactive)
19 | Cn1c(-c2nonc2NC(=O)c2ccc(F)cc2)nc2ccccc21 | -30.1% (active)
20 | Nc1nc(=S)c2[nH]cnc2[nH]1 | 13.9% (inactive) and -13.4% (active)

Row | SMILES | growth
21 | NS(=O)(=O)c1ccc(C2C3=C(CCCC3=O)OC3=C2C(=O)c2ccccc2C3=O)cc1 (stereo not given) | -40.5% (active)
22 | CC[C@H](C)C(=O)O[C@H]1CCC=C2C=C[C@H](C)C(CCC3C[C@@H](O)CC(=O)O3)[C@H]21 (stereo not given in full) | 97.8% (inactive)
23 | Cc1ccc(C(=O)c2ccc(C)cc2)cc1 | 92.5% (inactive) and 98.6% (inactive)
24 | CC1=C([Se]CC(OC(=O)CC[Se]c2ccccc2)C(=O)NCCCCCC(=O)OCc2ccccc2)C(=O)c2ccccc2C1=O (stereo not given) | 15.5% (inactive)
25 | COc1ccc2c(c1)[n+]([O-])c(C(=O)/C=C/C=C(\Cl)c1cc(OC)c(OC)c(OC)c1)c(C)[n+]2[O-] | 107% (inactive)
26 | O=C(Nc1cccc([N+](=O)[O-])c1)Nc1cccc([N+](=O)[O-])c1 | 13% (inactive)
27 | C=CCN=c1sc2c(n1NC(=O)c1cc3ccc1CCc1ccc(cc1)CC3)C(=O)c1ccccc1C2=O | -20.1% (active)
28 | COc1ccc(/C=N/NC(=O)Cn2c(Cc3cccc4ccccc34)nc3ccccc32)cc1 | 93.2% (inactive)
29 | COc1ccc(/C=C2/C(=O)NC(SCC(=O)N3CCN(c4cc5c(cc4F)c(=O)c(C(=O)O)cn5C4CC4)CC3)=NC2N)cc1OC (stereo not given) | 104% (inactive)
30 | COc1ccc(-c2cnc(-c3ccc(F)cc3)[nH]2)cc1 | 74.9% (inactive)
31 | CCOC(=O)c1cc2c(=O)oc3ccccc3c2oc1=O | 106% (inactive)
32 | N#C/C(=C\c1ccc2c(c1)OCO2)n1nnc2cc(F)c(F)cc21 | 38.6% (inactive)
33 | Nc1cc(N)ncn1 | 47.3% (inactive)
34 | CC(C)CNC(=O)c1ccccc1C(=O)NC1(C(=O)NCC(C)C)CCCC1 | 92.9% (inactive) and 97.4% (inactive)
35 | CCC(=C(c1ccc(OCCN2CCCC2)cc1)c1ccc(OCCN2CCCC2)cc1)c1ccc(Cl)cc1 | -52.5% (active)
36 | O=C(CCCCCCSc1nc(-c2ccc(Cl)cc2)cc(-c2ccc(Cl)cc2)n1)NO | 9.99% (active)
37 | O=C(N=Nc1c(O)[nH]c2ccc(F)cc12)c1cc2ccccc2[nH]1 | 79.3% (inactive)
38 | CCNC(=O)c1ccc2c(c1)nc(-c1ccc(Cl)cc1)n2-c1cc(C(C)(C)C)[nH]n1 | 4.73% (active)
39 | COc1ccc(-c2nc3ccc4[nH]ncc4c3c3c2CCCC3)cc1B(O)O | 64.6% (inactive)
40 | Cc1ccc(NC2=C(Cl)C(=O)c3nc(C)ccc3C2=O)cc1 | -10.8% (active)
